# Data published in PubChem BioAssay (NCI).
# This is part of a sample that, as a whole, favours compounds with a hit. Of some 83,000 tested, about 20% had one in any assay.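 Activity criterion: percent growth below 10, measured after cells in 96-well plates were exposed to a single compound concentration for 48 hours.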 A number with no mark means an inactive call. Active and inactive are the calls of the source.
# Tested on: COLO 205 colon
# Assay: NCI-60 one-dose screen, 48 h (100 = growth as untreated, 0 = no growth, -100 = all killed)
# Conditions: 10 µM unless noted
# Procedure: Cells are grown in 96 well plates and exposed to the test compound for 48 hours. Compounds are tested at a single concentration, which is 10^-5 M for most compounds. The reported endpoint is percent growth (GI% or GIPRCNT), where numbers from 0 - 100% represent growth inhibition, and numbers from -100% - 0 represent cell death. For example, a value of 40 represents 60% growth inhibition. A value of 0 means no net growth occurred over the course of the experiment. A value of -40 indicates 40% of cells at the beginning of the experiment died by the end of the experiment. A value of -100 means all cells are dead at the end of the experiment.
# NCI-60 Human Tumor Cell Lines Screen was performed using the standard one-dose NCI protocol, which is described in more detail at https://dtp.cancer.gov/discovery_development/nci-60/default.htm.
# Compounds with GIPRCNT values below 10 were considered active. Activity score was based on GIPRCNT using the following formula: […]
# Score is 0 for GIPRCNT values of 100 or above, 50 for GIPRCNT values of 0, and 100 for GIPRCNT values of -100.
row,SMILES,growth
1,Cc1cc2c(F)c(Oc3ncnn4cc(OC[C@@H](C)OC(=O)[C@H](C)N)c(C)c34)ccc2[nH]1,-6.99% (active)
2,CC(C)Nc1cc(-c2c[nH]c(C(=O)N[C@H](CO)c3cccc(Cl)c3)c2)c(Cl)cn1,-19.2% (active)
3,Cc1cccc(NC(=O)[C@@H]2c3ccccc3C(=O)N(c3ccc(Cl)cc3)[C@H]2c2ccc(Cl)cc2)n1,30.7%
4,CCN(CCO)CCCOc1ccc2c(Nc3cc(CC(=O)Nc4cccc(F)c4)[nH]n3)ncnc2c1,-35.6% (active)
5,Cc1sc2c(c1C)c(=O)nc1c(-c3nc4ccccc4s3)n[nH]n12,103%
6,CCN1/C(=C/C=C/c2n(-c3ccccc3)c3ccc(-c4nc5ccccc5s4)cc3[n+]2CC)N(c2ccccc2)c2ccc(-c3nc4ccccc4s3)cc21,-5.05% (active)
7,Cc1cn(-c2cc(NC(=O)c3ccc(C)c(Nc4nccc(-c5cccnc5)n4)c3)cc(C(F)(F)F)c2)cn1,19.8%
8,COc1ccc(CCCc2c3[n+](cc4c(OC)c(OC)ccc24)CCc2cc4c(cc2-3)OCO4)cc1,-11.2% (active)
9,COc1cc(C2CC(c3ccc(Cl)cc3)=NN2c2ccc(Cl)cc2)cc(OC)c1OC (stereo not given),91.4%
10,Cn1c(=O)c(F)c(Nc2ccc(I)cc2F)c2c(=O)n(C[C@@H](O)CO)cnc21,2.24% (active)
11,NC(=O)N1N=C(c2ccc(Cl)cc2)CC1c1cn(-c2ccccc2)nc1-c1ccc(Cl)cc1 (stereo not given),81.9%
12,CN1CCN(CC(=O)Nc2ccc(-c3nc4ccccc4s3)cc2)CC1,39.7%
13,CC(C)[C@@H]1CC[C@@H]2[C@@H]1[C@H](OC(=O)/C=C/c1ccccc1)[C@]1(C(C)C)C[C@@H](OC(=O)CO)[C@@]2(C)O1,84.6%
14,C[C@H](NC(=O)c1c(N)nn2cccnc12)c1cc2cccc(C#Cc3cnn(C)c3)c2c(=O)n1-c1ccccc1,-11.7% (active)
15,CC(C)(O)CC(=O)NCCn1ccc2ncnc(Nc3ccc(Oc4cccc(C(F)(F)F)c4)c(Cl)c3)c21,-67.4% (active)
16,O=c1[nH]c(N2CCOCC2)nc2scc(-c3ccccc3)c12,101%
17,Cc1nn(-c2ccccc2)c2c1N=c1s/c(=C\c3cn(-c4ccccc4)nc3-c3ccc(Cl)cc3)c(=O)n1C(C)N2 (stereo not given),99.2%
18,CCOC(=O)C1=C(C)N=C2Sc3cccc(OC)c3N2[C@H]1c1ccccn1,103%
19,CC(=O)NCC(=O)N1[C@@H]2CC[C@H]1c1ccc(Nc3ncc(C(F)(F)F)c(NC4CCC4)n3)cc12,-22.6% [2.5 µM] (active)
20,COc1ccc2c(OCc3nnc4ccc(-c5ccccc5)nn34)ccnc2c1,95.3% [2.5 µM]

row,SMILES,growth
1,COC(=O)Nc1nc2ccc(C(=O)c3ccc(N(C)C4COC4)cc3)cc2[nH]1,-38.8% (active)
2,Cc1cc(C(=O)Nc2cc(Oc3ccc4nc(NC(=O)C5CC5)cn4n3)ccc2C)n(C)n1,-27.2% (active)
3,Cc1cc2c(-c3nc4ccccn4c3Nc3cccc4ccccc34)c(O)c(O)cc2c(O)c1-c1c(C)cc2c(-c3nc4ccccn4c3Nc3cccc4ccccc34)c(O)c(O)cc2c1O,28%
4,Fc1ccc(NCc2cn(-c3ccccc3)nc2-c2ccc(OCc3ccccc3)cc2)cc1Cl,100%
5,C=CC[n+]1c(/C=C2\Sc3ccccc3N2C)sc(-c2ccccc2)c1-c1ccccc1,-30.2% (active)
6,CCCS(=O)(=O)Nc1ccc(F)c(C(=O)c2c[nH]c3ncc(-c4ccc(Cl)cc4)cc23)c1F,-4.91% (active)
7,CCn1c(-c2nonc2N)nc2c(C#CC(C)(C)O)ncc(OC[C@H]3CCCNC3)c21,38.2%
8,CCOc1cc2ncc(C#N)c(Nc3ccc(F)c(Cl)c3)c2cc1NC(=O)/C=C/CN(C)C,-83.2% (active)
9,COC(=O)[C@]12CC[C@@H](C)[C@H](C)[C@@H]1C1=CC[C@@H]3[C@@]4(C)C(c5cnco5)=C[C@@](C)(CO)C4=CC[C@@]3(C)[C@]1(C)CC2,27.2%
10,CCc1cc2c(cc1N1CCC(N3CCOCC3)CC1)C(C)(C)c1[nH]c3cc(C#N)ccc3c1C2=O,-42.5% (active)
11,Cc1cc([C@@H](C)Nc2ccccc2C(=O)O)c2nc(N3CCOCC3)cc(=O)n2c1,-5.47% (active)
12,Cc1ccc(-c2cc3c(SCC(=O)Nc4cc(C(F)(F)F)ccc4Cl)nccn3n2)cc1,27%
13,O=c1[nH]c([C@@H]2CCCN2)nc2c1oc1ccc(Cl)cc12,12%
14,Cc1cc(-c2cc(OC(=O)c3ccccc3)ccc2Cl)cc2nnc(Nc3ccc(OCCN4CCCC4)cc3)nc12,62.8%
15,C/C=C/C=N/NC(=S)Nc1ccccc1,101%
16,CNC(=O)c1cc(Oc2cccc3nc(Nc4ccc(Cl)c(F)c4)ccc23)ccn1,84.3%
17,O=C(NC1CCNCC1)c1[nH]ncc1NC(=O)c1c(Cl)cccc1Cl,-35.9% (active)
18,O=C1CC(c2ccc(Cl)cc2)c2ncn(-c3cccc(Cl)c3)c2N1 (stereo not given),97.7%
19,C[C@@H]1COC(Nc2ccc3ncnc(Nc4ccc(OCc5nccs5)c(Cl)c4)c3c2)=N1,-9.99% (active)
20,O=C(NC[C@H](O)CO)c1ccncc1Nc1ccc(I)cc1F,-8.7% (active)
